“And” between values parts separate entries of the source, which are not always exact repeats. Equal values may be shown once. The source made the active and inactive calls. Unless noted, calls come from the whole dose curve; as a rule, active = well fitted curve in the direction sought with a large enough effect; inconclusive = small, poorly fitted or top-dose-only effect, or another doubt; inactive = no such curve, though single readings can be large; an effect the other way counts as inactive or inconclusive.
Key:
[1] = Cell Viability - LYMP2-019 (AID 973);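 note: 0% = DMSO alone and full effect = 92 µM tetraoctylammonium bromide; nearly all actives have a fitted effect of over 55% in size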
In short: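 Cells plated at 2500/well and allowed 5 hr at 37 C before compound addition. After 24 hr incubation, CellTiter-Glo reagent was added, plates sat 30 min at room temperature, and luminescence was recorded.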

[2] = Cell Viability - LYMP2-021 (AID 974);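 note: compound exposure lasts 24 hours at 37 °C; % is set by controls: 0 for no effect and ±100 for the full control effect; nearly all actives have a fitted effect of over 55% in size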
In short: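 Concentration-response cytotoxicity in a human lymphoblastoid line: 24 hr treatment at 37 C in complete culture medium, tetraoctylammonium bromide as positive control, luminescent ATP quantitation as viability measure.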

[3] = Cell Viability - LYMP2-023 (AID 975);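 note: cellular ATP measured by luciferase luminescence as viability proxy; series mostly up to about 92 µM; cells exposed to compound for 24 hours at 37 °C; plate controls were DMSO only for no effect and 92 µM tetraoctylammonium bromide control for full effect; nearly all actives have a fitted effect of over 55% in size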
In short: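 Concentration-dependent drop in intracellular ATP measures acute cytotoxicity in a human lymphoblastoid line treated for 24 hours in complete culture medium. AC50 values are taken from Hill-equation fits of qHTS data.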

[4] = Cell Viability - LYMP2-025 (AID 976);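 note: series mostly up to about 92 µM; plate controls were DMSO only for no effect and tetraoctylammonium bromide control for full effect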
In short: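 In qHTS format, LYMP2-025 lymphoblastoid cells in complete culture medium received compound for 24 hr; ATP-based CellTiter-Glo signal gave viability, with AC50 derived by Hill equation.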

[5] = Cell Viability - LYMP2-002 (AID 977);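 note: series mostly up to about 92 µM; compound exposure lasted 24 h at 37 °C; plate controls were DMSO only for no effect and 92 µM tetraoctylammonium bromide for full effect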
In short: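 Cytotoxicity is scored as concentration-dependent loss of cellular ATP in a human lymphoblastoid line after 24 hr compound treatment at 37 C. AC50 is obtained by modelling concentration-response data with the Hill equation.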

[6] = Cell Viability - LYMP2-006 (AID 978);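 note: series mostly up to about 92 µM; cells exposed to compound for 24 hours; % is set by controls: 0 for no effect and ±100 for the full control effect; nearly all actives have a fitted effect of over 60% in size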
In short: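 Human lymphoblastoid cells (LYMP2-006), 2500/well in complete medium, were treated with compound for 24 hr at 37 C. Cellular ATP was read by CellTiter-Glo luminescence after 30 min, and AC50 values came from Hill-equation fits of concentration-response data.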

[7] = Cell Viability - LYMP2-007 (AID 979);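 note: cells exposed to compound for 24 h before reading; 0% = DMSO only and the negative end = 92 µM tetraoctylammonium bromide; nearly all actives have a fitted effect of over 60% in size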
In short: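 Acute toxicity is scored as a concentration-dependent fall in intracellular ATP in human lymphoblastoid cells treated 24 hr at 37 C, measured by luciferase luminescence; Hill-equation modelling yields AC50.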

[8] = Cell Viability - LYMP2-008 (AID 980); note: % is set by controls: 0 for no effect and ±100 for the full control effect; nearly all actives have a fitted effect of over 60% in size
In short: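 Acute cytotoxicity is scored as concentration-dependent loss of cellular ATP in a human lymphoblastoid line after 24 hr treatment at 37 C. ATP is quantified by luciferase luminescence.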

[9] = Cell Viability - LYMP2-012 (AID 982);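 note: cellular ATP by luciferase luminescence where a drop means cytotoxicity; cells exposed to compound for one day before reading; 0% = DMSO only and full loss = 92 µM tetraoctylammonium bromide; nearly all actives have a fitted effect of over 55% in size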
[10] = Cell Viability - LYMP2-014 (AID 983);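 note: series mostly up to about 92 µM; plate controls were DMSO only for no effect and 92 µM tetraoctylammonium bromide for full effect; nearly all actives have a fitted effect of over 50% in size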
In short: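 Decrease in intracellular ATP after 24 hr treatment at 37 C, measured by luciferase luminescence, indicated cytotoxicity. Concentration-response data were fitted with the standard Hill equation to give AC50.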

[11] = Cell Viability - LYMP2-016 (AID 984)
In short: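 Human lymphoblastoid LYMP2-016 cells, 2500 per well, treated with compounds for 24 h at 37 C. Viability read as intracellular ATP by CellTiter-Glo luminescence after 30 min at room temperature; AC50 from Hill fits of concentration-response.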

[12] = Cell Viability - LYMP2-018 (AID 985);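 note: compound exposure lasted 24 hr at 37 °C; plate controls were DMSO only for no effect and tetraoctylammonium bromide at 92 µM for full effect; nearly all actives have a fitted effect of over 50% in size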
In short: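 Acute cytotoxicity is scored as a concentration-dependent drop in intracellular ATP after 24 hr exposure of the lymphoblastoid line in complete culture medium, measured by luciferase luminescence. Potency is expressed as AC50 from Hill modelling.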

[13] = Cell Viability - LYMP2-020 (AID 986)
In short: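 Acute cytotoxicity in a human lymphoblastoid line is scored as a concentration-dependent fall in cellular ATP after 24 hr at 37 C in complete medium. The positive control is tetraoctylammonium bromide, and potency is given as Hill-fit AC50.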

[14] = Cell Viability - LYMP2-024 (AID 988);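 note: plate controls were DMSO only for no effect and 92 µM tetraoctylammonium bromide for full effect; nearly all actives have a fitted effect of over 60% in size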
In short: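 Acute toxicity is measured as concentration-dependent loss of intracellular ATP in a human lymphoblastoid line treated 24 hours at 37 C. Luciferase luminescence quantifies ATP; AC50 values come from standard Hill-equation modelling.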

[15] = Cell Viability - LYMP2-026 (AID 989); note: % is set by controls: 0 for no effect and ±100 for the full control effect; nearly all actives have a fitted effect of over 50% in size
In short: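 Concentration-dependent loss of intracellular ATP in human lymphoblastoid cells after 24 hr at 37 C, quantified by luciferase luminescence. AC50 derived from standard Hill equation.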

[16] = Cell Viability - LYMP1-002 - Assay at 24 hr (AID 993); note: % is set by controls: 0 for no effect and ±100 for the full control effect
In short: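 qHTS, LYMP1-002 lymphoblastoid, 24 h cpd, 37 C, CellTiter-Glo ATP luminescence; AC50 via Hill eq.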

[17] = qHTS Assay for Identification of Small Molecule Inducers of Hypoxia Response (AID 2120; active = well fitted curve in the direction sought with a large enough effect in the signal ratio, with a control signal flat, not every such curve was filed as active; inconclusive = small, poorly fitted or top-dose-only effect, or a change in a side signal; inactive = no such curve, though single readings can be large or run the other way; the % refers to the signal ratio; note: 0% is about no effect)
In short: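 Induction of beta-lactamase reporter activity was measured in CellSensor HRE-bla ME-180 cells after 17 h compound treatment at 37 degrees C, using CCF4 substrate and the 460nm/530nm emission ratio to derive AC50 values.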

[18] = target: Estrogen receptor (Homo sapiens) (UniProt P03372); test: qHTS assay for small molecule antagonists of estrogen receptor alpha signaling (AID 588513; active = well fitted curve in the direction sought with a large enough effect in the signal ratio, with a control signal flat, not every such curve was filed as active; inconclusive = small, poorly fitted or top-dose-only effect, or effect the other way, or a change in a side signal; inactive = no such curve, though single readings can be large or run the other way; the % refers to the signal ratio; note: potency is the fitted concentration of half-maximal effect)
In short: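 ER-alpha-UAS-bla GripTite HEK 293 cells in 2% charcoal/dextran-treated FBS medium; compounds titrated (1:2, duplicate), then stimulated with 0.5 nM 17-beta-estradiol for 18 h at 37C. CCF4 beta-lactamase fluorescence; Hill-fit IC50 and efficacy.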

[19] = target: Estrogen receptor (Homo sapiens) (UniProt P03372); test: qHTS assay for small molecule agonists of estrogen receptor alpha signaling (AID 588514; calls by dose curve; note: potency is the fitted concentration of half-maximal effect; nearly all actives have a fitted effect of over 70% in size)
In short: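 Reporter-gene assay. […] controls beta-lactamase in HEK 293 GripTite cells; after 18 hrs with compound, CCF4 substrate is added for 2 hrs and fluorescence is read.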

[20] = target: Androgen receptor (Homo sapiens) (UniProt P10275); test: qHTS assay for small molecule antagonists of androgen receptor signaling (AID 588516; active = well fitted curve in the direction sought with a large enough effect in the signal ratio, with a control signal flat, not every such curve was filed as active; inconclusive = small, poorly fitted or top-dose-only effect, or effect the other way, or a change in a side signal; inactive = no such curve, though single readings can be large or run the other way; the % refers to the signal ratio; note: potency is the fitted concentration of half-maximal effect)
In short: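 AR-UAS-bla GripTite HEK 293 cells (2000/well) treated with compound titrations plus 10 nM R1881 for 16 h at 37C. Beta-lactamase read by CCF4 FRET (460/530 nm); IC50 from Hill fits, normalized to R1881 and DMSO control wells.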

[21] = target: Peroxisome proliferator-activated receptor gamma (Homo sapiens) (UniProt P37231); test: qHTS assay for small molecule agonists of peroxisome proliferator-activated receptor gamma signaling (AID 588536; active = well fitted curve in the direction sought with a large enough effect in the signal ratio, with a control signal flat, not every such curve was filed as active; inconclusive = small, poorly fitted or top-dose-only effect, or effect the other way, or a change in a side signal; inactive = no such curve, though single readings can be large or run the other way; the % refers to the signal ratio;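 note: 0% = DMSO basal wells and 100% = rosiglitazone at 2 µM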)
In short: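 PPAR-gamma-UAS-bla HEK293 cells in medium with 1% charcoal/dextran-treated FBS were exposed to compounds for 16 h at 37 C. Beta-lactamase activity was read with CCF4 substrate (405 nm excitation, 460/530 nm emission).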

[22] = qHTS assay for small molecule agonists of retinoid X receptor alpha signaling (AID 588544; calls by dose curve); conditions: HEK293T RXRa-UAS-bla, beta-lactamase reporter, 18 h; 530 nm emission
[23] = target: Retinoic acid receptor RXR-alpha (Homo sapiens) (UniProt P19793); test: as above
[24] = target: Thyroid hormone receptor beta (Homo sapiens) (UniProt P10828); test: qHTS assay for small molecule agonists of thyroid hormone receptor beta signaling (AID 588545; calls by dose curve;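 note: 0% = DMSO only and 100% = 10 nM T3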)
In short: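 TR-UAS-bla-GripTite HEK 293 cells in medium with 2% charcoal/dextran FBS, 0.1 mM NEAA and 1 mM sodium pyruvate were treated with titrated compounds for 18 hrs at 37 C. Beta-lactamase reporter was read with CCF4 dye (ex 405, em 460/530 nm); EC50 from Hill fits.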

[25] = qHTS assay for small molecule antagonists of retinoid X receptor alpha signaling (AID 588546; active = well fitted inhibition curve with a large enough effect in the signal ratio, with a control signal flat, not every such curve was filed as active; inconclusive = small, poorly fitted or top-dose-only effect, or effect the other way, or a change in a side signal; inactive = no such curve, though single readings can be large or run the other way; the % refers to the signal ratio;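 note: cells stimulated with 9-cis-retinoic acid as agonist; % is set by controls: 0 for no effect and ±100 for the full control effect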); conditions: HEK293T RXRa-UAS-bla, beta-lactamase ratio, antagonist mode; measured here: W530 green channel, cytotoxicity proxy
In short: (§1)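 Beta-lactamase reporter inhibition, read as CCF4 fluorescence ratio (ex 405, em 460/530 nm) after 2 h at RT. HEK293T UAS-bla cells, 2500/well, were stimulated with 9-cis-RA at 500 or 100 nM final alongside test compound for 18 h at 37 C.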

[26] = target: Retinoic acid receptor RXR-alpha (Homo sapiens) (UniProt P19793); test: as above; conditions: HEK293T RXRa-UAS-bla, beta-lactamase ratio, antagonist mode
In short: as §1

[27] = target: Thyroid hormone receptor beta (Homo sapiens) (UniProt P10828); test: qHTS assay for small molecule antagonists of thyroid hormone receptor beta signaling (AID 588547; active = well fitted inhibition curve with a large enough effect in the signal ratio, with a control signal flat, not every such curve was filed as active; inconclusive = small, poorly fitted or top-dose-only effect, or effect the other way, or a change in a side signal; the % refers to the signal ratio;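 note: cells stimulated with 0.4 nM T3 agonist during compound exposure; series mostly up to about 77 µM; % is set by controls: 0 for no effect and ±100 for the full control effect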); conditions: TR-UAS-bla HEK293, beta-lactamase ratio, antagonist mode, 18 h
In short: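 Inhibition of T3-driven (0.4nM final) beta-lactamase reporter activity was measured over 0.59 nM to 92 uM compound after 18 h at 37 C. The cells were GripTite HEK293 TR-UAS-bla in charcoal/dextran-stripped serum, with CCF4 ratio read-out and IC50 from Hill fits.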

[28] = qHTS assay for small molecule activators of the p53 signaling pathway (AID 651743; active = well fitted activation curve with a large enough effect in the signal ratio, not every such curve was filed as active; inconclusive = small, poorly fitted or top-dose-only effect, or a change in a side signal; the % refers to the signal ratio; note: series mostly up to about 92 µM; % of control where 0% means no effect); conditions: HCT-116 p53RE-bla, beta-lactamase FRET ratio, 16 h; activation: stronger effect = higher value
In short: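 Screen for p53 pathway agonists uses stably transfected p53RE-bla HCT-116 cells, 4,000 per well, treated 16 h at 37 C with compounds in DMSO.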

[29] = qHTS assay for small molecule activators of the nuclear factor-kappa B (NF-kB) signaling pathway (AID 651749; active = well fitted activation curve with a large enough effect in the signal ratio; inconclusive = small, poorly fitted or top-dose-only effect, or a change in a side signal; the % refers to the signal ratio; note: series mostly up to about 77 µM; % of control where 0% means no effect); conditions: NF-kB-bla ME-180 cells, beta-lactamase FRET ratio, 16 h; activation: stronger effect = higher value
In short: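 Stably transfected ME-180 line; NF-kB response element upstream of beta-lactamase. Treatment: compound or DMSO, 16 hr. Detection: fluorescent FRET substrate.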

[30] = target: Tumor necrosis factor (Homo sapiens) (UniProt P01375); test: qHTS assay to identify small molecules that stimulate Tumor Necrosis Factor-alpha (TNF-alpha) secretion (AID 651757; active = well fitted curve in the direction sought with a large enough effect in the signal ratio; inconclusive = small, poorly fitted or top-dose-only effect, or a change in a side signal; inactive = no such curve, though single readings can be large or run the other way; the % refers to the signal ratio; note: 0% is about no effect)
In short: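 Secreted TNF-alpha from compound-treated THP-1 cells (17 hrs, 37 C) was quantified with a homogeneous time-resolved fluorescence antibody assay.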

[31] = qHTS assay for environmental chemicals that activate the Aryl hydrocarbon Receptor (AhR) signaling pathway (AID 651777); conditions: 1A2-DRE human hepatoma cells, luciferase, 24 h; activation: stronger effect = higher value; note: % of control where 0% means no effect; nearly all actives have a fitted effect of over 15% in size
In short: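 Following a 24 hr incubation with test chemicals at 37 C and 5% CO2, 1A2-DRE human hepatoma cells received One-Glo reagent; after 30 min at room temperature, luciferase output reflected CYP1A2 induction via AhR.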

[32] = target: Peroxisome proliferator-activated receptor alpha (Homo sapiens) (UniProt Q07869); test: qHTS assay for small molecule agonists of the peroxisome proliferator-activated receptor alpha (PPARalpha) signaling pathway (AID 651778); conditions: PathHunter PPARalpha complementation, chemiluminescence, 6 h; stronger effect = higher value; note: % of control where 0% means no effect
In short: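 Chemiluminescence from complemented enzyme reported PPARalpha activation in cells after 6 hr of compound treatment at 37 C. The detection reagent was incubated for 60 min at room temperature, and compounds were scored as agonists.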

[33] = target: Nuclear receptor ROR-gamma (Homo sapiens) (UniProt P51449); test: qHTS assay for small molecule antagonists of the retinoid-related orphan receptor gamma (ROR-gamma) signaling pathway (AID 651802)
In short: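 Antagonism is scored as a fall in luminescence from a RORE-luciferase reporter in CHO cells expressing ROR under a TET-inducible promoter, measured 16hr after doxycycline induction in the presence of compound.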

[34] = qHTS assay for small molecule agonists of the antioxidant response element (ARE) signaling pathway measured by Nrf2-dependant transcriptional activity (AID 720636; active = well fitted curve in the direction sought with a large enough effect in the repeat runs; inconclusive = weak or mixed curves; inactive = no such curve, though single readings can be large; an effect the other way counts as inactive or inconclusive;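 note: HepG2 cells with an ARE-driven luciferase reporter; % of control where 0% means no effect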)
In short: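 ONE-Glo luminescence, read 30 min after reagent addition at room temperature, reflected ARE reporter activity in HepG2 cells that had been incubated with compound for 16 hr at 37 C in 1% dialyzed FBS.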

[35] = qHTS assay for cell viability of HEK293 cells (AID 743288); conditions: ATP luminescence (CellTiter-Glo), 18 h; max response: stronger effect = lower value; note: % is set by controls: 0 for no effect and ±100 for the full control effect; nearly all actives have a fitted effect of over 50% in size
In short: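 Parental HEK293 cells, 2,000 per well, preincubated at least 5 h at 37 C, then exposed to compounds in DMSO for 18 h at 37 C. Viability by CellTiter-Glo ATP luminescence after 30 min at room temperature.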

[36] = qHTS assay for cell viability of the p53RE-bla HCT-116 cell line (AID 743292)
In short: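 After plating at 4,000 cells per well and a 5 h rest at 37 C, HCT-116 cells carrying p53RE-bla received test chemicals in DMSO. Sixteen hours later at 37 C, CellTiter-Glo was added and luminescence recorded following 30 min at room temperature.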

[37] = target: Glutathione peroxidase 1 (Homo sapiens) (UniProt P07203); test: Primary qHTS Assay for Inhibitors of Recombinant Selenoprotein Glutathione Peroxidase 1 (GPX1) (AID 1845191); note: % is set by controls: 0 for no effect and ±100 for the full control effect; nearly all actives have a fitted effect of over 65% in size
In short: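 10 nM GPX1 + cpd, 30 min RT; start w/ 1 mM GSH, 0.5 mM cumene hydroperoxide, 0.5 mM NADPH, 100 nM GR, 0.01% BSA; buffer 50 mM Tris-HCl pH 7.5, 2 mM EDTA, 150 mM NaCl; Fl 340/450, 0 & 15 min.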

[38] = target: Nuclear receptor subfamily 1 group I member 2 (Rattus norvegicus) (UniProt Q9R1A7); test: qHTS assay for small molecule activators of the rat pregnane X receptor (rPXR) signaling pathway (AID 651751; call rule not given here; note: 0% is about no effect); conditions: rPXR reporter cells, luciferase (One-Glo), 24 h
Chain of Nuclear receptor subfamily 1 group I member 2 (Rattus norvegicus) (Q9R1A7 whole entry, looked up): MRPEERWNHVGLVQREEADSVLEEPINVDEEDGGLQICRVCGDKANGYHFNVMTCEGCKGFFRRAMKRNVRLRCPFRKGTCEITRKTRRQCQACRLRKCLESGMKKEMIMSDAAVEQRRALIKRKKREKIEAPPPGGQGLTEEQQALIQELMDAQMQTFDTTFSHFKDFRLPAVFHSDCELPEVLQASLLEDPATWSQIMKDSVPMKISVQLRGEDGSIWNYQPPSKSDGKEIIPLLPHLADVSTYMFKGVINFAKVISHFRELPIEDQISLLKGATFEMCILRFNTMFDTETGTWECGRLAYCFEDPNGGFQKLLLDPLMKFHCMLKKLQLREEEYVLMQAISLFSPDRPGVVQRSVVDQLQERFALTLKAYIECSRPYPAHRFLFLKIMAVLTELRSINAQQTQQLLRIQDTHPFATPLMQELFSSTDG

Chain of Thyroid hormone receptor beta (Homo sapiens) (P10828 whole entry, looked up): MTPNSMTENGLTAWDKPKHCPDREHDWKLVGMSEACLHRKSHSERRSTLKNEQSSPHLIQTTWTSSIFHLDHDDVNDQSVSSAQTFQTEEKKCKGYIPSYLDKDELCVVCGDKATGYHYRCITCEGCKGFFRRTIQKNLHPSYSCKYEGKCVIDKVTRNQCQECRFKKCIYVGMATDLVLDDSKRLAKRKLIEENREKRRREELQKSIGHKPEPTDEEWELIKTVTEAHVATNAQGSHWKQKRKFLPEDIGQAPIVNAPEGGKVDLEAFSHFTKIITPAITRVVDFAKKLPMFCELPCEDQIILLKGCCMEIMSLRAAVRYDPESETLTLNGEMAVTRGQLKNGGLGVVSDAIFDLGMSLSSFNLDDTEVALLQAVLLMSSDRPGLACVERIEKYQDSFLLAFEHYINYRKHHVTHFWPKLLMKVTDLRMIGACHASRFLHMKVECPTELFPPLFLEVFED
Chain of Peroxisome proliferator-activated receptor alpha (Homo sapiens) (Q07869 whole entry, looked up): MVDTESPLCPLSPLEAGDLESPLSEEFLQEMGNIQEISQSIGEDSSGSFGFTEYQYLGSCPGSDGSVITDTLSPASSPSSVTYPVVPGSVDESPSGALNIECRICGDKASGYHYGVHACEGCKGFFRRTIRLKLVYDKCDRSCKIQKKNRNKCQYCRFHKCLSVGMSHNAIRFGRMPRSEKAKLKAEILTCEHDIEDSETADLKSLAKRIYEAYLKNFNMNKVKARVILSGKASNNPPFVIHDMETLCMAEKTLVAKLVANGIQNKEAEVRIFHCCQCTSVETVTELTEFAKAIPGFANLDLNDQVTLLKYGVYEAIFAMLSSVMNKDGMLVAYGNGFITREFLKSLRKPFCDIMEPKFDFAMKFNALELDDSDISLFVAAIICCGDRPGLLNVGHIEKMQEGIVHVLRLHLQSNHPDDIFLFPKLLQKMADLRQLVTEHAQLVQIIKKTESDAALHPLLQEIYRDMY
Chain of Retinoic acid receptor RXR-alpha (Homo sapiens) (P19793 whole entry, looked up): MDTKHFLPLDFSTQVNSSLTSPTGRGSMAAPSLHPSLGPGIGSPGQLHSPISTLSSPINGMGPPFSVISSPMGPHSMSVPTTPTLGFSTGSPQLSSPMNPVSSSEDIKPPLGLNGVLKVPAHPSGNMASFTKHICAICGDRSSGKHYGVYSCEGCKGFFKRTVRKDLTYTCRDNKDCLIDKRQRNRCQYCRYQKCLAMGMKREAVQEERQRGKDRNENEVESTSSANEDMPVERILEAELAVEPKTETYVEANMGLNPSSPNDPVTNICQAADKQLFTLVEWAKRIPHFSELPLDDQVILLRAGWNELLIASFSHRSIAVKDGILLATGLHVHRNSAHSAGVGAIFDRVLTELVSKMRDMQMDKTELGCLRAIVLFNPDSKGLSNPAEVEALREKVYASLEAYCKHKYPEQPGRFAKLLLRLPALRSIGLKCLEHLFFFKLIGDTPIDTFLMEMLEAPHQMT
Chain of Tumor necrosis factor (Homo sapiens) (P01375 whole entry, looked up): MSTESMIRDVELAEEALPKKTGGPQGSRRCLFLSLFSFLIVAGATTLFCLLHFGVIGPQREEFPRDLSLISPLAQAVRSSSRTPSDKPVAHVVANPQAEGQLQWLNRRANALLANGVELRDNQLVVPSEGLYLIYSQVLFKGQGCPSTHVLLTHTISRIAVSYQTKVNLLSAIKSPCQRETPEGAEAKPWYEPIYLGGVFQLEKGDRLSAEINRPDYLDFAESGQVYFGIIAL
Chain of Peroxisome proliferator-activated receptor gamma (Homo sapiens) (P37231 whole entry, looked up): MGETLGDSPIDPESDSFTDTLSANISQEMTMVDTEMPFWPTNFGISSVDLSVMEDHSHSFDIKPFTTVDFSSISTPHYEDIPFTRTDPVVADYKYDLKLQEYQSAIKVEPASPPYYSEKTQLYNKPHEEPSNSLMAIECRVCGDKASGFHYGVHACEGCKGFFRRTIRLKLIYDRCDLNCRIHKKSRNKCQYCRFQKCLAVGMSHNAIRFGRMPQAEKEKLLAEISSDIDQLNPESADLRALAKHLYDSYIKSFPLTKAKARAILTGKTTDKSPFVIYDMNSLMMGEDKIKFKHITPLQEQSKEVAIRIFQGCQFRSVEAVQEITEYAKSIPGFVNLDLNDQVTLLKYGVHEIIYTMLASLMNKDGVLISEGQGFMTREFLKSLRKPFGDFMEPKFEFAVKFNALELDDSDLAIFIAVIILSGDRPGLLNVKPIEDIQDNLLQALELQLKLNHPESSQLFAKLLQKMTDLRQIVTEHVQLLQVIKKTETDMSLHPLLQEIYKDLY
Chain of Estrogen receptor (Homo sapiens) (P03372 whole entry, looked up): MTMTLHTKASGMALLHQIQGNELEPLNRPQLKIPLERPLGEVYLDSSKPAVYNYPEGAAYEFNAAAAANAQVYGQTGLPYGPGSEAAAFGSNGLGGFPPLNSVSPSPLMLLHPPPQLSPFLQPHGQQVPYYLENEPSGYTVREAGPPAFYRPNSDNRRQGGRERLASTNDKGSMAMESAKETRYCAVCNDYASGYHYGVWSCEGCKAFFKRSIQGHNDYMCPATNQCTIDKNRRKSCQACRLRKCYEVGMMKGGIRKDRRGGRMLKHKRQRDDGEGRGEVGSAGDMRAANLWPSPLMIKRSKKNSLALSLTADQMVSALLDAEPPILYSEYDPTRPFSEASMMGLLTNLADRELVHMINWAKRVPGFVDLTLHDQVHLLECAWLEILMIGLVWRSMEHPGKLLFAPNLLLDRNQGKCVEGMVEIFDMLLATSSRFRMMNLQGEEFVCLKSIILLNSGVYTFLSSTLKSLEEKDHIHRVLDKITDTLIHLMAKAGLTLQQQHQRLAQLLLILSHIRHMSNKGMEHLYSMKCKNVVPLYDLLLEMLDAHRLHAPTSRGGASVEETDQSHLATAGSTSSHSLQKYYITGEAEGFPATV
Chain of Glutathione peroxidase 1 (Homo sapiens) (P07203 whole entry, looked up): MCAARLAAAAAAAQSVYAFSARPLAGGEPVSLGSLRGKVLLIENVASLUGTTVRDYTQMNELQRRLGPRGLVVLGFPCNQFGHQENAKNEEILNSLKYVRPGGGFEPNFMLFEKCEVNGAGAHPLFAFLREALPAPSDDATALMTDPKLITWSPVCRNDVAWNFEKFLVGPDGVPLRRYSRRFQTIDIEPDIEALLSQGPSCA
Chain of Nuclear receptor ROR-gamma (Homo sapiens) (P51449 whole entry, looked up): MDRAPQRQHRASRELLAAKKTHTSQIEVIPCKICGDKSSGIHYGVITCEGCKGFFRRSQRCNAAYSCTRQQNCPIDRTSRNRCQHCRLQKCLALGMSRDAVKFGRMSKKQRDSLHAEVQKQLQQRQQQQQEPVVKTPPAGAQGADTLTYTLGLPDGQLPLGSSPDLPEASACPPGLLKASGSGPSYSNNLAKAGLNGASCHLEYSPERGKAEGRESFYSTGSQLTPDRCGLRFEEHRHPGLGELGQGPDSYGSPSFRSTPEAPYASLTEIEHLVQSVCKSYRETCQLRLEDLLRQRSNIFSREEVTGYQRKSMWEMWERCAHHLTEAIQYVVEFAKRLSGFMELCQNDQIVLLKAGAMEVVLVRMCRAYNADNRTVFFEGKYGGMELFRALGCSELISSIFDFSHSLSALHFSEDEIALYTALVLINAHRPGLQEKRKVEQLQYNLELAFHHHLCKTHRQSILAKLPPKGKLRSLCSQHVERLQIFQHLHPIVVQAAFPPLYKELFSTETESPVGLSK
Chain of Androgen receptor (Homo sapiens) (P10275 whole entry, looked up): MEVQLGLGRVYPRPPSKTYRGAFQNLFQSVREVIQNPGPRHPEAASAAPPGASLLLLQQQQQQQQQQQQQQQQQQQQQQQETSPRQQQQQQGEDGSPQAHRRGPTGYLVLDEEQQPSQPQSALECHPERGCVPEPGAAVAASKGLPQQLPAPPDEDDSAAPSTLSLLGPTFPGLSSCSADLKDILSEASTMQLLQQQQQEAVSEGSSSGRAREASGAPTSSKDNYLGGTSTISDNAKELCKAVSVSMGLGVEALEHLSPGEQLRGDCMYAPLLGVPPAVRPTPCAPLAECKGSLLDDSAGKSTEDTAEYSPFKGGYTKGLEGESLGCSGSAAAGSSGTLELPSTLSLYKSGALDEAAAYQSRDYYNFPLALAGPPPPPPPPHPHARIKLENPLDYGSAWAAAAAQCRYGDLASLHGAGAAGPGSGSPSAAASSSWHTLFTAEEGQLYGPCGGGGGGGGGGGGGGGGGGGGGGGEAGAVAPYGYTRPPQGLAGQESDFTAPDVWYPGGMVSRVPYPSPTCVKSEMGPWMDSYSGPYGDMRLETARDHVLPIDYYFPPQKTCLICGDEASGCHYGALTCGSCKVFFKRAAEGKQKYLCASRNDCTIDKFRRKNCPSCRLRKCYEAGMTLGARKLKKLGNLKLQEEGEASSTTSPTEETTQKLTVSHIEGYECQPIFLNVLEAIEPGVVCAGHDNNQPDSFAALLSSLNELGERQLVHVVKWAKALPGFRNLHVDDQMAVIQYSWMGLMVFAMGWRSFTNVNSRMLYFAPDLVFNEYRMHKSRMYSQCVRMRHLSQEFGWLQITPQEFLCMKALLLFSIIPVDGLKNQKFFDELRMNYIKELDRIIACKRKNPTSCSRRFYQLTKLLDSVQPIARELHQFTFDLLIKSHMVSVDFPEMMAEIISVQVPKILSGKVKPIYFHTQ

C[C@H]1CCCC(=O)CCC/C=C/c2cc(O)cc(O)c2C(=O)O1
17.7%: max response [25]
inactive: Potency [1] | Potency [2] | Potency [3] | Potency [4] | Potency [5] | Potency [6] | Potency [7] | Potency [8] | Potency [9] | Potency [10] | Potency [11] | Potency [12] | Potency [13] | Potency [14] | Potency [15] | Potency [16] | outcome [17] | outcome [21] | Potency [23] | outcome [24] | max response [26] -20.8% | activity change % (negative = inhibition) [27] -19.1% and -18.2% | activation [28] 20.6% | activation [29] -2.55% and -2.52% and -4.61% | outcome [30] | activation [31] -5.88% and -4.48% and -7.69% | max response [32] -0.403% and -3.88% and -0.278% | outcome [34] | max response [35] -26.5% and -8.31% and -15% | Potency [36] | Potency [37] | max response [38] -12.4% and -5.06% and -7.58%
active: Potency [18] 14.1 µM [inconclusive] | Potency [19] 10 nM | Potency [20] 44.7 µM | Potency [33] 42.2 µM
-13.4% and 26.9%: max response [22]

Reference: PubChem BioAssay (NCATS)
